Test results as given in PubChem BioAssay (Tox21).
Results filed as inconclusive are left out. Activity calls are given as the source filed them. Unless noted, calls follow the shape of the dose curve; as a rule, active = well fitted curve in the direction sought with a large enough effect in the repeat runs; inconclusive = weak or mixed curves; inactive = no such curve, though single readings can be large; an effect the other way counts as inactive or inconclusive.

Assays:
[1] = qHTS assay to identify small molecule antagonists of the estrogen related receptor (ERR) signaling pathway from Tox21 library - cell viability counter screen (AID 1224834); also: nearly all actives have a fitted effect of over 30% in size
Procedure, shortened: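 CellTiter-Fluor fluorescence measured; ERR cells; 17.5 h compound incubation at 37 C; 30 min reagent step.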

[2] = qHTS assay to identify small molecule agonists of the constitutive androstane receptor (CAR) signaling pathway - cell viability counter screen (AID 1224836); also: nearly all actives have a fitted effect of over 45% in size
Procedure, shortened: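 Double-stable HepG2 hepatoma cells (hCAR plus CYP2B6-2.2kb) are treated for 23 h at 37 C with test compounds in 15-point concentration series. PK11195 at 0.75 uM final is co-added. Cell viability is quantified by CellTiter-Fluor.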

[3] = qHTS assay to identify small molecule antagonists of the constitutive androstane receptor (CAR) signaling pathway - cell viability counter screen (AID 1224837); also: nearly all actives have a fitted effect of over 45% in size
Procedure, shortened: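 Using CellTiter-Fluor, viability is scored in HepG2 cells stably carrying hCAR and a 2.2kb CYP2B6 reporter after 23 hr compound exposure across 15 concentrations, with CITCO present at 50 nM.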

[4] = target: Nuclear receptor subfamily 1 group I member 3 (Homo sapiens) (UniProt Q14994); experiment: qHTS assay to identify small molecule antagonists of the constitutive androstane receptor (CAR) signaling pathway (AID 1224838);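 also: HepG2 cells stably expressing hCAR with CYP2B6 luciferase reporter stimulated by CITCO; nearly all actives have a fitted effect of over 40% in size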
Procedure, shortened: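 Reporter luminescence was quantified after 24 h exposure of hCAR/CYP2B6-2.2kb double-stable HepG2 cells to compounds at 15 concentrations in the presence of 50 nM CITCO final.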

[5] = target: Nuclear receptor subfamily 1 group I member 3 (Homo sapiens) (UniProt Q14994); experiment: qHTS assay to identify small molecule agonists of the constitutive androstane receptor (CAR) signaling pathway (AID 1224839);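 also: HepG2 cells stably carrying human CAR and a CYP2B6 luciferase reporter; nearly all actives have a fitted effect of over 15% in size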
Procedure, shortened: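 Readout: firefly luciferase luminescence via ONE-Glo. System: HepG2 double-stable for hCAR and CYP2B6-2.2kb. Conditions: 15-point compound titration, PK11195 at 0.75 uM final, 24 h incubation.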

[6] = qHTS assay to identify small molecule antagonists of the estrogen related receptor signaling pathway with the pleiotropic PPARgamma coactivator (PGC) from Tox21 10K library - cell viability counter screen (AID 1224840; active = well fitted cell-killing curve with a large enough effect in the repeat runs, not every such curve was filed as active; also: nearly all actives have a fitted effect of over 40% in size)
Procedure, shortened: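 Here the PGC/ERR cells serve as a cytotoxicity control: they are exposed to compounds for 17.5 hours at 37 C, and live-cell signal is quantified using CellTiter-Fluor fluorescence.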

[7] = qHTS assay to identify small molecule antagonists of the estrogen related receptor signaling pathway with the pleiotropic PPARgamma coactivator (PGC) from Tox21 10K library (AID 1224841; call rule not given here; also: actives are mostly falling curves and most rising ones were filed inactive; nearly all actives have a fitted effect of over 50% in size)
Procedure, shortened: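 Each well held 2,000 PGC/ERR cells, pre-incubated six hours (37 C, 5% CO2). Test substances in DMSO were added by pin tool and left for 18 h at 37 C before luciferase detection by One-Glo.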

[8] = qHTS assay to identify small molecule agonists of the estrogen related receptor signaling pathway with the pleiotropic PPARgamma coactivator (PGC) from Tox21 10K library (AID 1224842); also: nearly all actives have a fitted effect of over 15% in size
Procedure, shortened: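 Luminescence from One-Glo (30 min, room temperature) measured after PGC/ERR cells had 18 h at 37 C with pinned compound (23 nL in DMSO). Cells had been seeded at 2,000 per well and pre-incubated 6 h.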

[9] = target: Thyrotropin receptor (Homo sapiens) (UniProt P16473); experiment: qHTS assay to identify small molecule agonists of the thyroid stimulating hormone receptor (TSHR) signaling pathway (AID 1224843; calls by dose curve; also: nearly all actives have a fitted effect of over 45% in size)
Procedure, shortened: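 HEK293 cells stably bearing the thyrotropin receptor were plated at 800 cells/well and challenged with compound (30 min, RT). Accumulated cAMP was quantified via cAMP-d2 competing for cryptate-tagged antibody.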

[10] = qHTS assay to identify small molecule agonists of the hypoxia (HIF-1) signaling pathway - cell viability counter screen (AID 1224844; calls by dose curve; also: nearly all actives have a fitted effect of over 50% in size)
Procedure, shortened: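 Multiplexed with the HRE beta-lactamase assay, this viability read used CellTiter-Glo luminescence (30 min, RT) on HRE-bla ME-180 cells treated 17 hrs with compounds in 0.5% dialyzed FBS medium.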

[11] = qHTS assay to identify small molecule agonists of H2AX (AID 1224845; active = well fitted activation curve with a large enough effect in the signal ratio in the repeat runs, not every such curve was filed as active; the % refers to the signal ratio)
Procedure, shortened: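 Phospho-H2AX Ser139 measured by HTRF (ex 320 nm; em 665 and 620 nm) after 24 hr antibody incubation. Compounds, 15 concentrations, 0.76% DMSO, were applied to CHO-K1 cells for 3hr at 37C before lysis.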

[12] = qHTS assay to identify small molecule agonists of the hypoxia (HIF-1) signaling pathway (AID 1224846; active = well fitted activation curve with a large enough effect in the signal ratio in the repeat runs, not every such curve was filed as active; the % refers to the signal ratio)
Procedure, shortened: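 Hypoxia-pathway activation was scored as increased beta-lactamase from an HRE-controlled reporter in ME-180 cells; plated at 2,000 cells per well with 0.5% dialyzed FBS, they were exposed 17 hrs to compounds and then given CCF4-AM.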

[13] = qHTS assay to identify small molecule agonists of H2AX - cell viability counter screen (AID 1224847; calls by dose curve;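 also: wild-type CHO-K1 cells; top concentration of the series differs between compounds; nearly all actives have a fitted effect of over 30% in size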)
Procedure, shortened: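 For this counter screen, overnight-attached CHO-K1 cells received test compounds (15 concentrations, 0.76% DMSO final); 3 hr later at 37C, CellTiter-Glo reagent was added and luminescence recorded after 30 min at room temperature.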

[14] = qHTS assay to identify small molecule antagonists of the estrogen related receptor (ERR) signaling pathway from Tox21 library (AID 1224848); also: nearly all actives have a fitted effect of over 50% in size
Procedure, shortened: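 Reading was by luminescence 30 min after ONE-Glo addition. Before that, ERR cells at 2,000 per well had rested 6 h at 37 C/5% CO2 and then received pin-tooled compounds in DMSO for 18 h at 37 C.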

[15] = qHTS assay to identify small molecule agonists of the estrogen related receptor (ERR) signaling pathway from Tox21 library (AID 1224849; calls by dose curve; also: nearly all actives have a fitted effect of over 15% in size); conditions: ERR reporter cell line, ONE-Glo luciferase, 18 h; at 92.4 µM (top of the series) unless noted
Procedure, shortened: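 Six hours post-seeding at 37 C/5% CO2, ERR cells receive DMSO-solubilised compounds; after 18 h at 37 C, ONE-Glo reagent is applied and luminescence recorded.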

[16] = qHTS RealTime-Glo MT Cell Viability Assay in HepG2 cells - 24 hour (AID 1224867); also: nearly all actives have a fitted effect of over 50% in size
Procedure, shortened: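 Tox21 10K library screened in qHTS format on HepG2 cells carrying RealTime-Glo reagents. Compounds were added after a 5 h preincubation, and the luminescent signal from continuous culture was measured repeatedly during 40 h treatment.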

[17] = qHTS RealTime-Glo MT Cell Viability Assay in HEK293 cells - 32 hour (AID 1224868)
Procedure, shortened: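 Luminescence generated by NanoLuc from substrate produced by living HEK293 cells served as the viability signal. Each value reflects the reading at its stated time point during continuous 40 h compound exposure at 37 C.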

[18] = A CellTox Green Cytotoxicity Assay to monitor cytotoxicity in HEK293 cells - 0 hour (AID 1224869); also: nearly all actives have a fitted effect of over 50% in size
Procedure, shortened: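 Seeding of HEK293 cells together with cytotoxicity dye preceded a 5 h incubation at 37 C/5% CO2. Test compounds in DMSO were then added and fluorescence monitored across 40 h.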

[19] = target: Luciferin 4-monooxygenase (Photinus pyralis) (UniProt P08659); experiment: qHTS assay to identify small molecule inhibitors of firefly luciferase (AID 1224835); also: nearly all actives have a fitted effect of over 25% in size
Procedure, shortened: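 Inhibition of purified Photinus luciferase is measured by luminescence. Substrate levels (D-luciferin, ATP) sit at their KM values. Each compound is tested in a concentration series.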
% is scaled to controls: 0 for no effect and ±100 for the full control effect.

Thyrotropin receptor (Homo sapiens), sequence (P16473 whole entry, looked up): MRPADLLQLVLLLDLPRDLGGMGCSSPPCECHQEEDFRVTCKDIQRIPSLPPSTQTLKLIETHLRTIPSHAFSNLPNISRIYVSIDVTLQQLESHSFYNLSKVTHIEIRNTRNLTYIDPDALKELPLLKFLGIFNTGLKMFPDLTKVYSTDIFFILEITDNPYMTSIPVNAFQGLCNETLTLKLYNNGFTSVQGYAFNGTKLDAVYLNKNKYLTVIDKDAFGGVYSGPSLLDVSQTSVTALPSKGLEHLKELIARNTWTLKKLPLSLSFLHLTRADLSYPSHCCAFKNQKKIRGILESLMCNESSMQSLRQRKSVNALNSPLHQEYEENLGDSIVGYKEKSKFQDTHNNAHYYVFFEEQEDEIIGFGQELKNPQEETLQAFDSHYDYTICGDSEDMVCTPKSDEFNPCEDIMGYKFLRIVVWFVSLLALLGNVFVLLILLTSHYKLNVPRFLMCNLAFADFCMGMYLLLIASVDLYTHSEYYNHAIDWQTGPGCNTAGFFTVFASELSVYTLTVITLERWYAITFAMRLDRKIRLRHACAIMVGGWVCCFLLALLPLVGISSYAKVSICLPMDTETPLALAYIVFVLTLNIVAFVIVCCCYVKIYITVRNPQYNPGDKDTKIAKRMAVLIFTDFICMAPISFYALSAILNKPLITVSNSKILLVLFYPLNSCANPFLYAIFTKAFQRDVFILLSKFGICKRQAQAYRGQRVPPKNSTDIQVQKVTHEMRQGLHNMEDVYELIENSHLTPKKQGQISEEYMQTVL
Luciferin 4-monooxygenase (Photinus pyralis), sequence (P08659 whole entry, looked up): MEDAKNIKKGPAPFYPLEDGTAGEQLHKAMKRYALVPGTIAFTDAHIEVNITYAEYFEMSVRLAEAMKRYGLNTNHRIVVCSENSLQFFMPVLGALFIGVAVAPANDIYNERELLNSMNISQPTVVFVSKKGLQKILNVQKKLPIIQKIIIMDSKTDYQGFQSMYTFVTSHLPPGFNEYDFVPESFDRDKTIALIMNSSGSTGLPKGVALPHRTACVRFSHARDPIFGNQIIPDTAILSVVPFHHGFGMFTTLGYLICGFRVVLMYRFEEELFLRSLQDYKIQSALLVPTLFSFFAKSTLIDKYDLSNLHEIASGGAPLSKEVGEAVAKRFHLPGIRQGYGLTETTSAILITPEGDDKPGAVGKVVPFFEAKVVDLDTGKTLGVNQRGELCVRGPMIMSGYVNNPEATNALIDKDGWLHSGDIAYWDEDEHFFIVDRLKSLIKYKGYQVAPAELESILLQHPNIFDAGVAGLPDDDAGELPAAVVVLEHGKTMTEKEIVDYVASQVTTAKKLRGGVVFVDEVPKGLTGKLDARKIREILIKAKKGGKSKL
Nuclear receptor subfamily 1 group I member 3 (Homo sapiens), sequence (Q14994 whole entry, looked up): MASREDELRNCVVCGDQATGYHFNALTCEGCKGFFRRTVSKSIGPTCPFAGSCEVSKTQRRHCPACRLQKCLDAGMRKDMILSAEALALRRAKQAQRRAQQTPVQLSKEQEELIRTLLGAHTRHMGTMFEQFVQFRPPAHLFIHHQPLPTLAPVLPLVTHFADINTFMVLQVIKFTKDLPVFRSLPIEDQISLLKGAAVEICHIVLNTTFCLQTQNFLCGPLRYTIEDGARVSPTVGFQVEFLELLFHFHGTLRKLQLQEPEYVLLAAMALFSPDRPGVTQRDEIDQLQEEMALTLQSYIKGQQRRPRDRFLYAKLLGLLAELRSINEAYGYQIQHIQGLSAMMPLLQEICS

Cc1cccn2c(=O)c(-c3nnn[nH]3)cnc12
inactive: viability change, negative = cytotoxic [1] 0.715% [at 19 µM] | viability change, negative = cytotoxic [2] 10.1% [at 19 µM] | activity change, negative = cytotoxicity [3] -0.444% [at 19 µM] | activity, negative = inhibition [4] -0.816% [at 19 µM] | activation [5] 2.7% [at 19 µM] | viability change, negative = cytotoxic [6] 11.8% [at 19 µM] | activity, negative = inhibition [7] 13.5% [at 19 µM] | activation [8] 4.84% [at 19 µM] | Potency [9] | activity change, negative = cytotoxicity [10] -2.16% [at 15.8 µM] | outcome [11] | activation [12] -0.179% [at 15.8 µM] | Potency [13] | activity, negative = inhibition [14] 7.1% [at 19 µM] | activity change, positive = activation [15] 4.72% [at 19 µM] | activity change, negative = cytotoxicity [16] -2.42% [at 15.8 µM] | activity change, negative = cytotoxic [17] -0.452% [at 15.8 µM] | cytotoxicity [18] 3.94% [at 15.8 µM]

CCCC(=O)O[C@]1(C(=O)CO)CC[C@H]2[C@@H]3CCC4=CC(=O)CC[C@]4(C)[C@H]3[C@@H](O)C[C@@]21C
inactive: Potency [1] | Potency [2] | Potency [3] | Potency [4] | Potency [5] | Potency [6] | Potency [7] | outcome [8] | Potency [9] | Potency [10] | outcome [11] | outcome [12] | Potency [13] | Potency [14] | activity change, positive = activation [15] -12.3% [at 42.5 µM] | Potency [16] | Potency [18]

CC/C=C\CC/C=C/C(OCC)OCC
inactive: Potency [1] | Potency [19] | Potency [2] | Potency [4] | Potency [5] | Potency [6] | Potency [7] | outcome [8] | Potency [9] | Potency [10] | outcome [11] | outcome [12] | Potency [13] | activity change, positive = activation [15] 2.27% | Potency [16] | Potency [17] | Potency [18]

NC(=O)COCCN1CCN(C(c2ccccc2)c2ccc(Cl)cc2)CC1 (stereo unspecified)
inactive: Potency [1] | Potency [2] | Potency [3] | Potency [4] | Potency [5] | Potency [6] | Potency [7] | outcome [8] | Potency [9] | Potency [10] | outcome [11] | outcome [12] | Potency [13] | Potency [14] | activity change, positive = activation [15] 5.27% [at 42.5 µM] | Potency [16] | Potency [17] | Potency [18]

N[C@H](C(=O)O)c1ccc(O)cc1
inactive: viability change, negative = cytotoxic [1] -0.517% [at 19 µM] | viability change, negative = cytotoxic [2] -1.44% [at 19 µM] | activity change, negative = cytotoxicity [3] 4.98% [at 19 µM] | activity, negative = inhibition [4] -5.61% [at 19 µM] | activation [5] -0.259% [at 19 µM] | viability change, negative = cytotoxic [6] -4.51% [at 19 µM] | activity, negative = inhibition [7] 1.15% [at 19 µM] | activation [8] 0.319% [at 19 µM] | Potency [9] | activity change, negative = cytotoxicity [10] 4.56% [at 15.8 µM] | outcome [11] | activation [12] 0.0786% [at 15.8 µM] | Potency [13] | activity, negative = inhibition [14] 2.86% [at 19 µM] | activity change, positive = activation [15] 1.6% [at 19 µM] | activity change, negative = cytotoxicity [16] -0.341% [at 15.8 µM] | cytotoxicity [18] -2.5% [at 15.8 µM]

O=C[C@H](O)[C@@H](O)[C@H](O)[C@H](O)CO
inactive: Potency [1] | Potency [19] | Potency [2] | Potency [4] | Potency [5] | Potency [6] | Potency [7] | outcome [8] | Potency [9] | Potency [10] | outcome [11] | outcome [12] | Potency [13] | activity change, positive = activation [15] 3.09% | Potency [16] | Potency [18]

Nc1cc(=O)[nH]c(N)n1
inactive: Potency [1] | Potency [19] | Potency [2] | Potency [4] | Potency [5] | Potency [6] | Potency [9] | Potency [10] | outcome [11] | Potency [13] | Potency [16] | Potency [17] | Potency [18]
